Screening data: PubChem, National Center for Advancing Translational Sciences (NCATS)
An excerpt weighted towards active compounds, which were near 2.4% of everything screened.
LT uptake inh: blocks cellular internalization of anthrax lethal toxin | Cells, anthrax lethal toxin internalization, FRET ratio (460/530) | Potency, µM (series often up to 40 µM), actives largely listed as inhibitors | actives 0.67% (n = 70,000); further: nearly all actives have a fitted effect of over 50% in size
AmpC inh no det: AmpC beta-lactamase inhibition, detergent-free assay | P00811 | AmpC nitrocefin hydrolysis, absorbance 480 nm, no detergent | Potency, µM (series often up to 28.7 µM) | actives 1.8% (n = 71,000) | AID 585
Target sequence (P00811 whole entry, looked up): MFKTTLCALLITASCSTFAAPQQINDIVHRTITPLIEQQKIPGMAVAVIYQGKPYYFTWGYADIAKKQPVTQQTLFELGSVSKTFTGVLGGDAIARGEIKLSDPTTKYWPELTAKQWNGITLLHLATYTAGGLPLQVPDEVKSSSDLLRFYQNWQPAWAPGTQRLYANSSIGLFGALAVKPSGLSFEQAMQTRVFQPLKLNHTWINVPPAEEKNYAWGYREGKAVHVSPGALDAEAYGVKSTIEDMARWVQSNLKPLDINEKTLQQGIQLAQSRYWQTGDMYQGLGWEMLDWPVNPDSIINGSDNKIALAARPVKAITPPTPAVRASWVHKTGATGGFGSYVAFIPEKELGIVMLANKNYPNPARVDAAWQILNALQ
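AmpC, 20 mM phosphate pH 7.0; 15 min cpd preinc, RT; start with nitrocefin (800 uM stock); A480 kinetic read, 20 s intervals, 4 min. No-enzyme wells = negative control.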
AmpC det inh: blocks E. coli AmpC beta-lactamase in presence of detergent; Potency, µM (series often up to 28.7 µM); purified AmpC, nitrocefin hydrolysis with detergent; P00811; actives 0.09% (n = 71,000); active means well fitted curve in the direction sought with a large enough effect; inconclusive means small, poorly fitted or top-dose-only effect
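E. coli AmpC (5.3 nM) in 20 mM phosphate pH 7.0 with 0.01% Triton X-100, preincubated 15 min RT with compound; nitrocefin (2 uL of 800 uM stock) hydrolysis followed by 480 nm absorbance every 20 s over 4 min.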
SmPrx2 inh: blocks S. mansoni peroxiredoxin 2 enzymatic activity | S. mansoni Prx2 activity coupled to TGR/GSH (TGR is thioredoxin glutathione reductase), NADPH fluorescence loss, qHTS | Potency, µM | actives 0.07% (n = 65,000) | AID 448
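qHTS, coupled TGR/Prx2 format; 15 min compound preincubation at RT; reaction started with H2O2 (2.5 mM aliquot); kinetic NADPH fluorescence decrease, ex 365/em 450 nm.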
Large screens that a line does not name were inactive; [ ] = another dose, or the depositor's remark. Unless noted, the call rests on the fitted dose curve.

C#CCCCO/N=C1/C[C@@H](O)[C@@H](O)[C@@H]2[C@@H]3C(=O)N(CCC(=O)OCC)C(=O)[C@H]3CC[C@@H]12	none (no result: AmpC inh no det, AmpC det inh, SmPrx2 inh)
Cc1noc(C)c1-c1nc(NC2CC2)c2ccccc2n1	none
N#CC(C#N)=NNc1cccc(Cl)c1	LT uptake inh 2.5µM (no result: AmpC inh no det, AmpC det inh, SmPrx2 inh)
CC/C=C\CC[C@H](OC(=O)c1ccc(Br)cc1)C1=CCCCC1=O	none (no result: AmpC inh no det, AmpC det inh, SmPrx2 inh)
C[C@@H](C(=O)Nc1ccc2ccccc2c1)[C@@H]1C[C@@]1(C)[C@@H](NS(=O)(=O)c1ccccc1)c1ccccc1	LT uptake inh inconclusive
O=C(NCCCN1CCOCC1)c1ccc(CS(=O)(=O)c2ccc(Br)cc2)o1	AmpC inh no det 4µM[single pt active]
CO/N=C(\C(=O)N[C@@H]1C(=O)N2C(C(=O)O)=C(COC(N)=O)CS[C@@H]12)c1ccco1	LT uptake inh inconclusive, AmpC inh no det 0.04µM, AmpC det inh 0.079µM
CC(=O)N1CSCC1C(=O)N1CCN(c2ccc(N3CCOCC3)nn2)CC1 (configuration not stated)	AmpC inh no det 2µM[single pt active] (no result: SmPrx2 inh)
CC(C)(CN)CN	none
Cn1c(C(=O)NCCN2CCCCCC2)cc2c(=O)n(C)c3ccccc3c21	LT uptake inh 1.6µM
O=C(Oc1cccc(-n2cnnn2)c1)c1sc2ccccc2c1Cl	AmpC inh no det 12.6µM[single pt active]
COc1ccc2ccccc2c1C1CC(=O)N2CN(Cc3ccco3)CSC2=C1C#N (configuration not stated)	LT uptake inh inconclusive, AmpC inh no det 3.98µM[single pt active]
CN(CC(=O)N1CCc2ccccc2C1)S(=O)(=O)c1ccc2c(c1)c(=O)n(C)c(=O)n2C	AmpC inh no det 3.98µM[single pt active]
CCCN(CCC)CCNC(=O)c1cc2c(=O)n(C)c3ccccc3c2n1C	LT uptake inh 4µM
N#CCCn1c(=O)c(-c2ccc(Cl)cc2)nc2cnc(N3CCOCC3)nc21	LT uptake inh inconclusive
COc1ccc(NS(=O)(=O)c2ccc(I)cc2)cc1N1CCN(C)CC1	none
Cc1cc(=O)oc2cc(OCC#N)ccc12	AmpC inh no det 4µM[single pt active]
Cc1nn(Cc2ccc(Cl)cc2)c(C)c1NC(=O)c1cc(-c2ccco2)on1	none
O=C1CCC=C1[C@@H](O)CCc1ccccc1	none (no result: AmpC inh no det, AmpC det inh, SmPrx2 inh)
CC1CN(C(=O)Nc2ccc3snnc3c2)c2ccccc21 (configuration not stated)	LT uptake inh inconclusive, AmpC inh no det 2µM
N#Cc1c(C(F)(F)F)cc(C2CC2)[nH]c1=O	AmpC inh no det 4µM[single pt active]
CCCn1c(-c2ccc(F)cc2)nc2c(N3CCCN(Cc4ccccc4)CC3)nc(C)nc21	LT uptake inh 6.3µM (no result: SmPrx2 inh)
Brc1ccc(-c2noc(CCc3ccccc3)n2)o1	LT uptake inh inconclusive, AmpC inh no det 4µM[single pt active]
CCOc1cc(C2CC(=O)N3CN(C4CCCCC4)CSC3=C2C#N)ccc1O (configuration not stated)	AmpC inh no det 2.51µM
Cc1ccc(S(=O)(=O)Cc2ccc(C(=O)N3CCN(Cc4ccccc4)CC3)o2)cc1	none
O=S(=O)(Nc1ccn(-c2ccccc2)n1)c1ccc(Br)cc1	LT uptake inh inconclusive, AmpC inh no det 5.01µM (no result: SmPrx2 inh)
CCC/C=C(\CCC)C(NS(C)(=O)=O)c1ccccc1 (configuration not stated)	none
O=C(O)/C=C\C(=O)Nc1ccc2c(c1)-c1ccccc1C2	none
COc1ccc(-n2nnnc2S(=O)(=O)CC(=O)N2CCCCC2)cc1	LT uptake inh 3.2µM, SmPrx2 inh inconclusive
Cn1c(C(=O)NCC2CCCO2)cc2c(=O)n(C)c3ccccc3c21 (configuration not stated)	AmpC inh no det 4µM[single pt active]
OCCN1CCN(c2ncnc3c2sc2nc(N4CCOCC4)c4c(c23)CCC4)CC1	LT uptake inh 10µM
Clc1ccc2c(NC3CCC(N4CCCCC4)CC3)ccnc2c1 (configuration not stated)	LT uptake inh 2.5µM
Cc1ccc(-n2nc(-c3ccc(N)cc3)cc2N)cc1	LT uptake inh inconclusive, AmpC inh no det 3.2µM[single pt active]
Cc1cc(C(=O)N[C@H](c2ccccc2)[C@@]2(C)C[C@@H]2[C@@H](C)C(=O)Nc2ccc3ccccc3c2)n(C)n1	LT uptake inh 10µM
COC(=O)c1ccccc1NC(=O)N1c2ccccc2CC1C (configuration not stated)	LT uptake inh 15.8µM
CCCn1c(C)nc2c(N3CCCN(Cc4ccccc4)CC3)nc(C)nc21	none (no result: SmPrx2 inh)
CCOC(=O)c1ccc(NC(=O)C2CCN(S(=O)(=O)c3ccccc3)CC2)cc1	LT uptake inh 4µM
CCCCC#Cc1nc(N)c2ncn([C@@H]3O[C@@H](C(=O)NCC)[C@H](O)[C@@H]3O)c2n1	none
COc1cccc(NC(=O)CN2C(=O)COc3ccc(Cl)cc32)c1	LT uptake inh 16µM
c1csc(CNc2ccnc(-c3ccoc3)n2)c1	LT uptake inh inconclusive
N#Cc1cccc(-c2nc(NCc3cccnc3)c3ccccc3n2)c1	LT uptake inh inconclusive, AmpC inh no det 0.63µM, AmpC det inh 10µM
COc1cccc(-c2ccc3ncnc(NCc4ccc(OC)cc4OC)c3c2)c1	LT uptake inh inconclusive, AmpC inh no det 7.9µM, AmpC det inh 13µM
O=C(O)CNC(=O)c1ccc([N+](=O)[O-])cc1	none (no result: SmPrx2 inh)
COc1cccc(-c2nccc(NCCc3c[nH]c4ccc(OC)cc34)n2)c1	LT uptake inh 13µM
CN1CCC[C@@H]1c1cccnc1.O=C(O)c1ccccc1O.O=C([OH2+])c1ccccc1O.O=C([OH2+])c1ccccc1O.O=C([OH2+])c1ccccc1O.[Cu]	none
NCc1ccccc1CC(=O)N[C@@H]1C(=O)N2C(C(=O)O)=C(CSc3nnnn3CC(=O)O)CS[C@@H]12	none
Cc1cc(NC(=O)c2cccc(COc3ccc(Br)cc3)c2)no1	LT uptake inh inconclusive, AmpC inh no det 4µM[single pt active]
Cc1ccnc(N2C(=O)c3ccccc3C2Nc2cccc(C)c2C)c1 (configuration not stated)	none
CC(=O)NCCn1c(SCC#N)nc2ccccc2c1=O	LT uptake inh inconclusive
CC1=C(C(=O)O)N2C(=O)[C@@H](NC(=O)[C@@H](N)c3ccc(O)cc3)[C@@H]2SC1	LT uptake inh inconclusive
O=C(O)[C@@H]1[C@@H]2C[C@@H]3[C@@H](OC(=O)[C@@H]31)[C@H]2Br	none
O=C(Nc1ccc(-c2noc(CCc3ccccc3)n2)cc1)c1cccnc1	LT uptake inh 10µM
CC(=O)OCC1OC(C#Cc2ccccc2)C=CC1OC(C)=O (configuration not stated)	none (no result: AmpC inh no det, AmpC det inh, SmPrx2 inh)
CCOC(=O)N/N=C1/C[C@@H](O)[C@@H](O)[C@@H]2[C@@H]3C(=O)N(C4CCCCC4)C(=O)[C@H]3CC[C@@H]12	none (no result: AmpC inh no det, AmpC det inh, SmPrx2 inh)
O=C(Nc1ccccc1)N1CCC2(CC1)CCN(S(=O)(=O)c1ccccc1)CC2	none
Cn1c(=O)c2[nH]c(/N=N\N3CCN(CCO)CC3)nc2n(C)c1=O	none
CCS(=O)(=O)N1CCC[C@H]2CN3CCc4cc(OC)ccc4[C@@H]3C[C@@H]21	none
CN(C)c1ccc(-c2ccc3ncnc(N(C)Cc4ccco4)c3c2)cc1	LT uptake inh 10µM
CC(C)OC(=O)c1cc2c(OC[C@@H](O)CNC(C)(C)C)cccc2[nH]1	none
